# Assay outcomes: PubChem BioAssay, several laboratories
# MBD2 DNA inh: MBD2-methylated oligo binding inhibition; Q9UBB5; TR-FRET, MBD2 binding to methylated oligonucleotide; inhibition, % at 4.4 µM; 0.31% of 370,000 active; AID 686964; in the data active means inhibition above about 13%
# UHRF1 MBD2 ctr: human UHRF1 methylated DNA binding inhibitors | Q96T88 | UHRF1 binding to methylated oligo, TR-FRET | inhibition, % at 4.4 µM | 0.75% of 370,000 active | AID 687016; in the data active means inhibition above about 21%;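 further: UHRF1 SRA domain binding a hemimethylated CpG hairpin DNA probe; 0% = median of test compound wells and 100% = reference inhibitor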
# Target sequence (Q96T88 whole entry, looked up, the tested form may be a part): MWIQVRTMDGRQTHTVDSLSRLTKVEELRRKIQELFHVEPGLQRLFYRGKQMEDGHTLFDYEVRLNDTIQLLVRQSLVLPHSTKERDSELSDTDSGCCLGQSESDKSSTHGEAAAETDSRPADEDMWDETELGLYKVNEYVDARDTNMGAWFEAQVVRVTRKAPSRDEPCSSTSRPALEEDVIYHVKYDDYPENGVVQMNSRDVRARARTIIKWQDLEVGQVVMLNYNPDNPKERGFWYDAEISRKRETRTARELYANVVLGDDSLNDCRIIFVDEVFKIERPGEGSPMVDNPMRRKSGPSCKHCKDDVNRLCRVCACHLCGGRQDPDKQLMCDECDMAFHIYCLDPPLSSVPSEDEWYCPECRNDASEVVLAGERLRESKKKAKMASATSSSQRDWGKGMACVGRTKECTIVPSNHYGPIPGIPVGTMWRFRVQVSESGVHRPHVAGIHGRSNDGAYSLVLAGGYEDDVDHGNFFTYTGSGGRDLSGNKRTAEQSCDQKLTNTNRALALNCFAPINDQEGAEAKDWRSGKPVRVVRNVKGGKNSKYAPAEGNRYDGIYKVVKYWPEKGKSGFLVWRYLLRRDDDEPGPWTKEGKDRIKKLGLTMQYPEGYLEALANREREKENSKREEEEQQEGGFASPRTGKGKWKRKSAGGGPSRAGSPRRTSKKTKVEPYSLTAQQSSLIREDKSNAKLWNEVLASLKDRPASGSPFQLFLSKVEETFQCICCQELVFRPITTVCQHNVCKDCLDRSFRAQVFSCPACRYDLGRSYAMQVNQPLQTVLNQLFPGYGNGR
# LEDGF integ inh: blocks HIV-1 LEDGF/p75-dependent DNA integration | AID 743269 | TR-FRET IN-LEDGF/p75 DNA integration, Eu/Cy5 | 0.64% of 370,000 active | inhibition, % at 3.7 µM;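 active means inhibition above the screen-wide mean plus 3 SD, cut at about 13% in these data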;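 further: signal is the Cy5 over europium emission ratio at 671 and 618 nm; 0% = plate median of compound wells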
# CASP6 VEID inh: blocks human caspase-6 cleavage activity | inhibition, % at 12.5 µM | P55212 | AID 686996 | purified caspase-6, Z-VEID-R110 cleavage fluorescence | 0.53% of 350,000 active;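 active means mean inhibition across replicates at least about 35%, with every replicate also reaching that limit, limit read from the data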;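 further: 0% = median of neutral control wells and 100% = no fluorescence left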
# Numbers without * were called inactive; nt = no result shown; ! = not active in a repeat. Hits are enriched below; roughly 1.4% of the tested compounds scored in any of these assays.
SMILES,MBD2 DNA inh,UHRF1 MBD2 ctr,LEDGF integ inh,CASP6 VEID inh
Cc1ccc(CN(Cc2cc3cc4c(cc3[nH]c2=O)OCCO4)Cc2nnnn2Cc2ccco2)cc1,0,3,17*,nt
O=C(NN=C1CCCC1)c1n[nH]c2c1CCC2,-6,-3,-1,59*
COc1cc2c(C#N)c(N3CCCC3)nc(N)c2c(N)n1,-11,-17,-1,96*!
COc1cc(/C=C2\C(=N)N3N=C(S(C)(=O)=O)SC3=NC2=O)ccc1OS(=O)(=O)c1ccc(C)cc1,2,2,0,50*
CO[C@H]1CN(C)C(=O)c2cc(NS(=O)(=O)c3ccc(C)cc3)ccc2OC[C@H](C)N(C)C[C@@H]1C,nt,nt,nt,-2
Cc1ccc(S(=O)(=O)Nc2cccc3c2O[C@@H](CN(C)C(=O)Nc2ccccc2)[C@@H](C)CN([C@@H](C)CO)C3=O)cc1,nt,nt,nt,-1
C[C@H]1CN([C@@H](C)CO)C(=O)c2ccccc2-c2ccccc2CO[C@H]1CN(C)C(=O)c1ccc(F)cc1,nt,nt,nt,0
CN(C)CCN1C(=O)CCC2(C)C1=CCC1C2CCC2(C)C1CCC2(C)O (configuration not stated),-2,80*,-1,-4
COc1ccc(NC(=O)Cn2cc(C(C)=O)c3ccccc32)cc1,-4,94*,6,-4
N#Cc1cccc(-c2ccc([C@@H]3[C@@H](CO)N4CCCCN(C(=O)Nc5cccc(F)c5)C[C@@H]34)cc2)c1,nt,nt,nt,-1
Cc1cc(Oc2ccc([N+](=O)[O-])cc2)nc(N2CCOCC2)n1,-4,1,6,0
CO[C@H]1CC[C@@H]2CCN(C)C(=O)[C@@H](C)[C@@H](OC)CN(C)C(=O)c3cccc(C#N)c3OC[C@@H]1O2,nt,nt,nt,-2
CCN1/C(=C/c2ccc3cc(C)ccc3[n+]2C)Sc2ccc3sccc3c21,5,41*,4,-17
C[C@@H]1CN([C@@H](C)CO)C(=O)c2cccc(NC(=O)c3cnccn3)c2O[C@@H]1CN(C)C(=O)NC1CCCCC1,nt,nt,nt,15
CCOc1ccccc1N1C(=O)CC(Nc2ccc(N3CCOCC3)cc2)C1=O (configuration not stated),2,-2,11,8
O=C(O)Cc1ccc(C(=O)CSc2ccccc2)s1,0,2,7,49*
O=C(Nc1ccc2c(c1)OCO2)C1Cc2c(-c3ccc4c(c3)OCO4)ccnc2O1 (configuration not stated),-5,-4,4,65*
O=C(c1c(O)cc(O)cc1O)C1c2c(cc(O)c3c2O[C@H](c2ccc(O)cc2)[C@@H](O)C3)OC1c1ccc(O)cc1 (some centres not stated),3,-1,10,37*
O=C(C[C@@H]1CC[C@H](NS(=O)(=O)c2ccccc2)[C@H](CO)O1)NCc1ccccc1F,nt,nt,nt,-1
COc1ccc(/C=C/C(=O)NCCNC(=O)c2ccccc2)cc1OC,4,25*,2,1
COc1ccccc1S(=O)(=O)N[C@@H]1C=C[C@@H](CC(=O)N2CCCCC2)O[C@@H]1CO,nt,nt,nt,-1
COc1ccc(CN(C)C[C@H]2Oc3c(NS(C)(=O)=O)cccc3C(=O)N([C@@H](C)CO)C[C@@H]2C)cc1,nt,nt,nt,-3
C[C@@H]1CN([C@@H](C)CO)C(=O)c2cccc(NC(=O)C3CCOCC3)c2O[C@@H]1CN(C)Cc1ccccc1,nt,nt,nt,2
Nc1nc(N)c2cc(Sc3ccc(Cl)cc3)ccc2n1,0,-1,-3,-3
C[C@@H]1CN([C@@H](C)CO)C(=O)Cc2cc(NC(=O)Nc3ccc(C(F)(F)F)cc3)ccc2O[C@H]1CN(C)C,nt,nt,nt,2
SMILES,MBD2 DNA inh,UHRF1 MBD2 ctr,LEDGF integ inh,CASP6 VEID inh
C[C@H](CO)N1C[C@H](C)[C@@H](CN(C)C(=O)c2cnccn2)Oc2cc(C#CCC3CCCC3)ccc2S1(=O)=O,9,23*,0,7
O=C(Cn1nc(C(F)(F)F)cc1C1CC1)Nc1ccccc1F,-2,4,-1,0
N#Cc1c(Cl)cccc1N1CCCC1,-3,4,2,-4
COc1cccc(C#Cc2ccc3c(c2)O[C@H](CN(C)S(=O)(=O)c2ccccc2F)[C@@H](C)CN([C@@H](C)CO)S3(=O)=O)c1,nt,nt,nt,3
Cc1ccc(NC(=O)CN2C(=O)S/C(=C\c3cccn3-c3cccc(C(=O)O)c3)C2=O)cc1C,12,14,-1,1
Cn1c(C(=O)N2CCCC(C(=O)NCCCSC3CCCCC3)C2)cc2sccc21 (configuration not stated),1,61*,-1,nt
COc1cc(C(=O)NNC(=O)c2ccc(NC(=O)C(C)(C)C)cc2)cc(OC)c1OC,4,32*,-4,2
COc1ccc(-c2cc3c(=O)n(CC(=O)NCCCN4CCN(Cc5ccccc5)CC4)ncn3n2)cc1,5,3,1,40*
C[C@H](CO)N1C[C@H](C)[C@H](CN(C)S(=O)(=O)c2ccccc2)Oc2ccc(NC(=O)CCC(F)(F)F)cc2CC1=O,nt,nt,nt,0
COc1cc(NC(=O)CCc2nnc3ccc(N4CCCC4)nn23)cc(OC)c1OC,7,23*,0,1
C[C@H](CO)N1C[C@H](C)[C@@H](CN(C)S(=O)(=O)c2cn(C)cn2)Oc2ccc(NC(=O)Nc3ccc(C(F)(F)F)cc3)cc2C1=O,nt,nt,nt,-1
O=C(NC12CC3CC(CC(C3)C1)C2)c1ccc(-c2ccc(Cl)cc2)o1,4,-6,-1,-5
CC(OC(=O)C1=NN(c2ccccc2)C(=O)CC1)C(=O)NC1CCCCC1C (configuration not stated),1,48*,3,-4
CCCCOc1ccc(C(=O)Nc2ccc(N3CCN(C(C)=O)CC3)cc2)cc1,5,10,-6,nt
Cc1ccc2oc(C(=O)N(Cc3ccc(N(C)C)cc3)C3CCS(=O)(=O)C3)c(C)c2c1 (configuration not stated),2,-1,1,59*
CC(OC(=O)c1cc(O)c2ccccc2c1O)C(=O)Nc1ccc(C(N)=O)cc1 (configuration not stated),-13,-1,14*,83*
O=C(Nc1cccc(O)c1)C(=O)Nc1ccccn1,0,68*,0,1
S=c1[nH]cc(-c2ccccc2)n1-c1cccc(Cl)c1,-2,-4,-1,55*
COc1ccc(S(=O)(=O)N=Nc2c(O)[nH]c3ccccc23)cc1,13*,46*,10,26
Cc1[nH]c2ccccc2c1/C=N/NC(=O)c1cc(C(C)C)[nH]n1,2,25*,-3,1
CC(C)N(CC#CCC(O)(c1ccccc1)c1ccccc1)CCO,-2,26*,5,nt
CC1(c2nnnn2Cc2ccccc2)CCC(=O)N1CCc1ccc(O)cc1 (configuration not stated),6,24*,-2,1
O=C1c2ccccc2NC2(CCCCC2)N1N=C1CCCCC1,-1,3,3,-3
